Most compounds without a hit are left out; they make up all but 3.5% or so of the library.
TRb-SRC2 inh = TRbeta-SRC2 interaction inhibition; P10828; TRbeta-SRC2 peptide binding, fluorescence polarization; receptor liganded with 1 µM T3; Potency, µM (highest dose often 106 µM), for inactives: at the highest dose activity change, negative = inhibition, most hits filed as inhibitors; 280,000 tested, 0.065% active; AID 1469;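 note: plate controls were bound peptide for no effect and peptide without receptor for full effect; nearly all actives have a fitted effect of over 50% in size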
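Fluorescence polarization of 20 nM Texas Red SRC2 peptide with 0.6 uM human TRb ligand-binding domain, in Tris buffer with 1uM T3 and 5% DMSO. Incubated 5 hr ambient; normalized to unbound and bound controls.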
TR SRC2 fluor cs = Texas Red fluorescence interference in TRb-SRC2 counter-screen | Potency, µM (doses to about 106 µM), without a hit: at the top dose fluorescence change, negative = quenching | AID 1479 | 280,000 tested, 0.29% active | TRb/SRC2 Texas Red total fluorescence interference; active = well fitted curve in either direction with a large enough effect; inconclusive = small, poorly fitted or top-dose-only effect
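Flags fluorescent or light-absorbing compounds by total fluorescence, S + 2P, at 555 nm excitation and 632 nm emission. Mixture: 20 nM Texas Red SRC2 peptide, 0.6 uM human TRb LBD, 1 uM T3, 5% DMSO; compound exposure 5 h at ambient temperature.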
Tau FP inhib = tau fibrillization inhibition (FP); 280,000 tested, 0.39% active; P10636; K18 P301L tau heparin fibrillization, Alexa594 FP, 6 h; Potency, µM (doses to about 57.7 µM), for inactives: top-dose activity, negative = inhibition, hits mostly inhibitors; note: nearly all actives have a fitted effect of over 55% in size
Target sequence (P10636 561-689 P618L limits assumed): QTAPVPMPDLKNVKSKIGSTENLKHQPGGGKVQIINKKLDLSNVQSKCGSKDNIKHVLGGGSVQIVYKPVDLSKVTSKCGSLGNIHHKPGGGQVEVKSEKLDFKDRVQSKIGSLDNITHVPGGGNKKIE
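Steps: dispense K18 P301L tau (15 uM plus 0.24 uM Alexa 594 tracer, final) in pH 7 sodium acetate; add compound; add heparin (20 uM final); incubate 6 hr, 37 C; add ThT (30 uM final); after 1 hr ambient, read FP.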
JMJD2E inh = inhibitors of human JMJD2E histone demethylase. B2RXH2. JMJD2E catalytic domain, FDH-coupled NADH fluorescence (FDH is formaldehyde dehydrogenase). Potency, µM (titrated, usually from 57.1 µM), for the others: at the top dose activity change, negative = inhibition, usual class: inhibitors. 230,000 tested, 1.6% active; active = well fitted inhibition curve with a large enough effect, not every such curve was filed as active; inconclusive = small, poorly fitted or top-dose-only effect, or another doubt; inactive = no such curve, though single readings can be large or run the other way;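 note: 0% = wells with enzyme and -100% = buffer wells without enzyme; nearly all actives have a fitted effect of over 50% in size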
Target sequence (B2RXH2 1-337 limits assumed): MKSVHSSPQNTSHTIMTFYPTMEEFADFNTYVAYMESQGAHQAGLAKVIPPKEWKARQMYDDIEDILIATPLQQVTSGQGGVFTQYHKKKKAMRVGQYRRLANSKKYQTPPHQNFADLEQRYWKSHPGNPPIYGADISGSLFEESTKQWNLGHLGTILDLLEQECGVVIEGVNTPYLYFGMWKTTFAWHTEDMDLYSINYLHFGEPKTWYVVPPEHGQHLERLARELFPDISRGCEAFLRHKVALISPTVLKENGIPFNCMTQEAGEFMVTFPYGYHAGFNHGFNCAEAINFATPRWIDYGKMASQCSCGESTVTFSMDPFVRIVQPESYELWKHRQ
Tau ThT inhib = blocks human tau fibril formation measured by thioflavin T. 270,000 tested, 2.1% active. recombinant tau K18 P301L, heparin-induced fibrillization, ThT fluorescence. Potency, µM (doses to about 57.4 µM), for inactives: at the top dose activity, negative = inhibition, actives largely listed as inhibitors. P10636; note: nearly all actives have a fitted effect of over 55% in size
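Aggregation was driven by heparin (20 uM final) acting on recombinant tau […] bearing P301L in 100 mM sodium acetate pH 7; fibrils were detected with Thioflavin T.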
Tau fluor counter = counter-screen for tau fibril formation inhibitors; tau K18 P301L Alexa594 fluorescence, heparin fibrillization; Potency, µM (highest dose often 57.7 µM), inactives show at the highest dose activity change, negative = decrease; 280,000 tested, 0.93% active; AID 1463; note: nearly all actives have a fitted effect of over 55% in size
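Human tau K18 P301L (15 uM unlabeled, 0.24 uM Alexa 594-labeled) in 100 mM sodium acetate pH 7 with 20 uM heparin, 6 hr at 37 C. ThT 30 uM added, 1 hr ambient; Alexa 594 FP and total fluorescence read at 555/632 nm.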
* = called active by the depositor; [ ] = dose if it differs, or a comment. Unless noted, calls come from the whole dose curve; as a rule, active = well fitted curve in the direction sought with a large enough effect; inconclusive = small, poorly fitted or top-dose-only effect, or another doubt; inactive = no such curve, though single readings can be large; an effect the other way counts as inactive or inconclusive. Unless noted, % is set by controls: 0 for no effect and ±100 for the full control effect; potency is the fitted concentration of half-maximal effect.

CCN(CC)S(=O)(=O)c1cccc(-c2n[nH]c(=S)n2/N=C/c2ccc(OC(F)F)cc2)c1 was read as TRb-SRC2 inh -3%, TR SRC2 fluor cs 1%, Tau FP inhib inconclusive, JMJD2E inh 3%, Tau ThT inhib inconclusive and Tau fluor counter inconclusive.
Screening N#Cc1c(/N=C/c2cc3ccccc3s2)sc2c1CCC2 returned TRb-SRC2 inh -3%, TR SRC2 fluor cs -1%, Tau FP inhib -1%, JMJD2E inh inconclusive, Tau ThT inhib 1.3µM* and Tau fluor counter -7%.
`CC(=O)N/N=C(\C)CC(=O)NC(C)(C)C` gave TRb-SRC2 inh -6%, TR SRC2 fluor cs -5%, Tau FP inhib 1%, JMJD2E inh 13%, Tau ThT inhib -5% and Tau fluor counter -6%.
COc1cc(/C=N/Nc2nc3c(c(=O)n(C)c(=O)n3C)n2Cc2ccccc2)ccc1OC(=O)c1ccco1 was read as TRb-SRC2 inh 2%, TR SRC2 fluor cs -3%, Tau FP inhib inconclusive, JMJD2E inh inconclusive, Tau ThT inhib inconclusive and Tau fluor counter 7.9µM*[quencher].
O=C1NC(c2cc(Cl)cc([N+](=O)[O-])c2O)Nc2ccccc21 (stereo unspecified) was read as TRb-SRC2 inh -11%, TR SRC2 fluor cs -6%, Tau FP inhib 6%, JMJD2E inh -14%, Tau ThT inhib 7.1µM* and Tau fluor counter -29%.
For Cc1cc(/C=C2\C(=N)N3C(SCc4ccccc4)=NSC3=NC2=O)c(C)n1Cc1ccccc1 the results were TRb-SRC2 inh 3%, TR SRC2 fluor cs 2%, Tau FP inhib 4%, JMJD2E inh -3%, Tau ThT inhib -10% and Tau fluor counter -7%.
For CCOC(=O)C1=C(CSc2nc3c(cc2C#N)CN(C)CC3)OC(N)=C(C#N)C1c1ccc(Cl)cc1 (stereo unspecified) the results were TRb-SRC2 inh -4%, TR SRC2 fluor cs 6%, Tau FP inhib -16%, JMJD2E inh inconclusive, Tau ThT inhib 20µM* and Tau fluor counter inconclusive.
Screening Cc1[nH]c2ccccc2c1C(=O)CSC(=S)N(C)C1CCCCC1 returned TRb-SRC2 inh 2%, TR SRC2 fluor cs 2%, Tau FP inhib 25µM*, JMJD2E inh 6%, Tau ThT inhib -14% and Tau fluor counter inconclusive.
Screening O=C(C1=C(O)/C(=C/c2ccc(O)cc2)CCC1)C(F)(F)F returned TRb-SRC2 inh 3%, TR SRC2 fluor cs -4%, Tau FP inhib inconclusive, JMJD2E inh inconclusive, Tau ThT inhib 28µM* and Tau fluor counter inconclusive.
`COC(=O)c1c(C)[nH]c(C(=O)OCC(=O)NC(C)(C)C)c1C` gave TRb-SRC2 inh 4%, TR SRC2 fluor cs -1%, Tau FP inhib -2%, JMJD2E inh -3%, Tau ThT inhib -7% and Tau fluor counter -6%.
Nc1cc(N2CCCC2)c(Cl)cc1[N+](=O)[O-] was read as TRb-SRC2 inh 2%, TR SRC2 fluor cs -1%, Tau FP inhib 0%, JMJD2E inh -3%, Tau ThT inhib 16µM* and Tau fluor counter -26%.
Screening COc1ccc(NC(=S)Nc2ccc(N)c([N+](=O)[O-])c2)cc1 returned TRb-SRC2 inh 0%, TR SRC2 fluor cs -6%, Tau FP inhib 3%, JMJD2E inh 2%, Tau ThT inhib 16µM* and Tau fluor counter inconclusive.
Screening O=C1NC(CCc2ccccc2)C(=O)N1Cc1ccccc1Cl (stereo unspecified) returned TRb-SRC2 inh 3%, TR SRC2 fluor cs 1%, Tau FP inhib -4%, JMJD2E inh 3%, Tau ThT inhib -11% and Tau fluor counter -20%.
Clc1ccc(N2CCOCC2)nn1 was read as TRb-SRC2 inh -6%, TR SRC2 fluor cs -1%, Tau FP inhib -17%, JMJD2E inh -3%, Tau ThT inhib -9% and Tau fluor counter -10%.
`N#CC1=C(N)C(C#N)(C#N)C(c2ccc[nH]2)C2CCCC=C12` (stereo unspecified) gave TRb-SRC2 inh -10%, TR SRC2 fluor cs 12%, Tau FP inhib inconclusive, JMJD2E inh inconclusive, Tau ThT inhib 14µM* and Tau fluor counter inconclusive.
Screening Nc1cc(N2CCOCC2)c(Cl)cc1[N+](=O)[O-] returned TRb-SRC2 inh 1%, TR SRC2 fluor cs -2%, Tau FP inhib 4%, JMJD2E inh 10%, Tau ThT inhib inconclusive and Tau fluor counter 5%.
O=S1(=O)CCC(NC(=S)SCCOc2ccccc2)C1 (stereo unspecified) was read as TRb-SRC2 inh -2%, TR SRC2 fluor cs -2%, Tau FP inhib -4%, JMJD2E inh -25%, Tau ThT inhib -19% and Tau fluor counter -15%.
Cc1ccc(NC(=O)/C(C#N)=C\c2ccc(Cl)cc2Cl)cc1C was read as TRb-SRC2 inh 5%, TR SRC2 fluor cs -19%, Tau FP inhib -6%, Tau ThT inhib -18% and Tau fluor counter -3%.
`Cc1cccc(NC(=O)CN2C(=O)S/C(=C\c3ccc(O)c([N+](=O)[O-])c3)C2=O)c1` gave TRb-SRC2 inh 3%, TR SRC2 fluor cs -3%, Tau FP inhib 1%, JMJD2E inh -4%, Tau ThT inhib 6.3µM* and Tau fluor counter inconclusive.
`O=c1c2ccccc2nc2ccc(NCc3ccco3)nn12` gave TRb-SRC2 inh -11%, TR SRC2 fluor cs 0%, Tau FP inhib 22µM*, JMJD2E inh inconclusive, Tau ThT inhib 18µM* and Tau fluor counter -22%.
For Cc1nnc(Sc2cc(NCCO)c([N+](=O)[O-])c3nonc23)s1 the results were TRb-SRC2 inh 2%, TR SRC2 fluor cs -2%, Tau FP inhib inconclusive, JMJD2E inh -3%, Tau ThT inhib 7.9µM* and Tau fluor counter inconclusive.
For CC(C)CC(=O)Nc1nnc(S(=O)(=O)N2CCc3ccccc32)s1 the results were TRb-SRC2 inh 1%, TR SRC2 fluor cs -6%, Tau FP inhib 12%, Tau ThT inhib 2.2µM* and Tau fluor counter inconclusive.
CCc1ccc(/C(C)=N\Nc2ccc([N+](=O)[O-])cc2)cc1 was read as TRb-SRC2 inh -1%, TR SRC2 fluor cs 2%, Tau FP inhib -4%, JMJD2E inh -14%, Tau ThT inhib 3.5µM* and Tau fluor counter inconclusive.
For COC(=O)c1c(N)n(-c2ccc(N3CCOCC3)cc2)c2nc3ccccc3nc12 the results were TRb-SRC2 inh -3%, TR SRC2 fluor cs 0%, Tau FP inhib inconclusive, JMJD2E inh 18µM*, Tau ThT inhib 10µM* and Tau fluor counter inconclusive.
`CCN(CC(=O)Nc1sc2c(c1C#N)CCC(C)C2)CC(=O)NC1CCS(=O)(=O)C1` (stereo unspecified) gave TRb-SRC2 inh -10%, TR SRC2 fluor cs 0%, Tau FP inhib 2%, JMJD2E inh -24%, Tau ThT inhib -10% and Tau fluor counter -17%.

Screens deposited in PubChem by National Center for Advancing Translational Sciences (NCATS).
